Screens from PubChem.
The list is not random: actives were taken first. Their share in the collection is about 2.4%.
CRFR2-BP ag: CRF-BP/CRF-R2 complex agonism | activation, % at 13.2 µM | 350,000 tested, 0.46% active | AID 588473 | HEK293 CRF-R2/CRF-BP, calcium dye fluorescence (FLIPR); percent of saturating CRF peptide response;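 active = activation of at least 50%, plus an integration ratio under a set limit after plate pattern correction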;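 also: plate controls were neutral control wells without compound for no effect and CRF at EC100 for full effect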
Cardiac RTF inh: cardiac RTF calcium desensitization; P19429+P45379; IANBD-labeled cardiac RTF, Ca2+ fluorescence; inhibition, % at 7.15 µM; 340,000 tested, 0.12% active; AID 493244;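 active = inhibition above the mean inhibition of all tested compounds plus 3 SD, cut at about 17% in these data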;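 also: assay run at fixed EC70 calcium of 1.6 mM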
CRFBP-R2 block: blocks CRF-induced signaling of the CRF-BP/CRF-R2 complex | HEK293 CRF-R2/CRF-BP, CRF-induced calcium fluorescence | inhibition, % at 11.8 µM | 350,000 tested, 0.59% active;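 active = inhibition of the ligand-induced calcium signal above about 50% at the single tested concentration, limit read from the data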
TMEM16A act: activates or potentiates the mouse TMEM16A chloride channel; AID 623877; Q8BHY3; HEK293 TMEM16A/YFP-H148Q/I152L, iodide quench fluorescence; hits give low values; B-score at 10 µM; 340,000 tested, 0.3% active;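 active = fluorescence-ratio B-score plate-corrected deviation score at least 3 library SD below zero, with starting fluorescence score within 5 deviations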;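 also: channel opened by trigger with iodide after compound preincubation; score built on the fluorescence ratio of max minus min over baseline; more negative score means more quench and so TMEM16A activation or potentiation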
Target sequence (Q8BHY3 whole entry, looked up): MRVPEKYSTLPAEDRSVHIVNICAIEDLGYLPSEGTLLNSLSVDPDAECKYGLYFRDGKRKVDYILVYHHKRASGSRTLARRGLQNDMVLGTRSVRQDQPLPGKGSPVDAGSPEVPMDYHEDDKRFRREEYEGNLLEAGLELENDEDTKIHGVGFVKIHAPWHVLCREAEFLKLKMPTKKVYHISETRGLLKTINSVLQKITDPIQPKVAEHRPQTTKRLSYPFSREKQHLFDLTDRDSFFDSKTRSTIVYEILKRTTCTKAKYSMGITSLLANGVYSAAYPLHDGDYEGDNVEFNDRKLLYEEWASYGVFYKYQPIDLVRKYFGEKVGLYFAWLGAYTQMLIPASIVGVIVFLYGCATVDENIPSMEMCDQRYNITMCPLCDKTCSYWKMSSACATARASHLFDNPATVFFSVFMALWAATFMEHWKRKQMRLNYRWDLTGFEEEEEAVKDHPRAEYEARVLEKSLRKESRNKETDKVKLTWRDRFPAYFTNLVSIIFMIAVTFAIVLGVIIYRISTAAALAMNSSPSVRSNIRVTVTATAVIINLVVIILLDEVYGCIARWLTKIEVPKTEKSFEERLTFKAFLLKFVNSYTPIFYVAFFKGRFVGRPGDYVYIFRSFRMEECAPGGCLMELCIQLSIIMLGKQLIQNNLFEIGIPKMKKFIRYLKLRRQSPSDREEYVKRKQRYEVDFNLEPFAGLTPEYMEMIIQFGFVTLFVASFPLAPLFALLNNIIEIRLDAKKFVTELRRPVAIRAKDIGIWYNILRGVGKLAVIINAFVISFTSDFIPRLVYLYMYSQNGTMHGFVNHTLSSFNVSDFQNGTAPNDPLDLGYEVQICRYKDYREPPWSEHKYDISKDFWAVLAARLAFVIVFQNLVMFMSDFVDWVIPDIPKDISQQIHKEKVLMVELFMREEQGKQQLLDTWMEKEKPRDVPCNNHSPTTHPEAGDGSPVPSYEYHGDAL
TMEM16A inh: blocks the mouse calcium-activated chloride channel TMEM16A | Q8BHY3 | normalized B-score (activity score, 25-100; higher = stronger inhibition) at 10 µM | 310,000 tested, 1.2% active | HEK293 TMEM16A/YFP iodide influx fluorescence, ionomycin;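 active = ratio plate-corrected score three or more library SD toward inhibition, starting fluorescence score within five deviations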;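 also: score derived from kinetic fluorescence span divided by baseline fluorescence per well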
RTF Ca sens act: increases calcium sensitivity of human cardiac regulated thin filaments; activation, % at 7.2 µM; IANBD-labeled TnC RTF fluorescence at EC20 calcium; 0% EC20 calcium, 100% full calcium; 340,000 tested, 0.24% active; P19429+P45379;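 active = activation above the mean over all tested compounds plus 3 SD, cut at about 30% in these data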;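 also: rise in fluorescence read as greater calcium sensitivity of cardiac thin filaments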
TMEM16A reconf: TMEM16A (mouse) chloride channel inhibition, re-confirmation; 2,300 tested, 39% active; HEK293 TMEM16A/YFP-H148Q, iodide quench fluorescence; ionomycin added to raise cell calcium; shares compounds with TMEM16A inh; AID 652189; inhibition, % at 10 µM;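 active = mean duplicate percent inhibition, scaled so buffer wells are 0 and the reference blocker 100, over three buffer SD above buffer mean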
TMEM16A Ca cntr: calcium mobilization counter-screen hit for TMEM16A inhibitor series | shares compounds with TMEM16A inh | TMEM16A/YFP HEK293, Fluo4 calcium mobilization | calcium response (% of ionomycin), % at 10 µM | 2,300 tested, 2% active;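 active = duplicate-averaged calcium signal over 20% of the ionomycin maximum, relative to buffer baseline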;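 also: each well's signal is peak minus trough fluorescence divided by its pre-addition baseline; 0% = buffer wells and 100% = ionomycin wells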
YFP-HEK293 quench: acts in parental YFP-HEK293 cells lacking TMEM16A, counter-screen | shares compounds with TMEM16A inh | iodide YFP quench, ionomycin | YFP ratio F(max-min)/F0 at 10 µM | 2,300 tested, under 10 active;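 active = yellow fluorescent protein signal ratio exceeding the buffer control mean by over 5 SD of those controls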;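 also: ratio is mean of duplicate wells from kinetic YFP trace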
ClC-1 rat inh: rat ClC-1 inhibition, TMEM16A specificity screen; CHO ClC-1-YFP, iodide influx fluorescence quench; iodide control reads 0, buffer control 100; shares compounds with TMEM16A inh; ratio percent, % at 10 µM; 2,300 tested, under 10 active; AID 652236;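 active = duplicate-mean ratio percent above the mean of iodide-only control wells, which defines zero, plus 5 of their SD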;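 also: higher percent means stronger block of ClC-1 iodide influx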
An asterisk follows results filed as active; i = inactive; x = no result shown.

SMILES	CRFR2-BP ag	Cardiac RTF inh	CRFBP-R2 block	TMEM16A act	TMEM16A inh	RTF Ca sens act	TMEM16A reconf	TMEM16A Ca cntr	YFP-HEK293 quench	ClC-1 rat inh
COc1ccc(NC(=O)c2sc3ncn(CC(=O)N4CCN(c5ccccn5)CC4)c(=O)c3c2C)c(OC)c1	-0.5	-4.1	-11.2	i	25*	3.9	i	i	-1.01	-10.0
CN1CC=C2C(C#N)=C(N)C(C#N)(C#N)C(Cc3ccccc3)C2C1 (configuration not stated)	19.7	-20.7	-44.6	i	i	22.9	i	i	-0.787	-15.0
COc1ccccc1CNC(=O)c1ccc(Cl)c(NC2=NC3CS(=O)(=O)CC3S2)c1 (configuration not stated)	13.2	2.2	-34.8	i	i	-0.1	x	x	x	x
CCOc1cc(S(=O)(=O)NCCc2ccc(OC)c(OC)c2)c(OCC)cc1-n1cnnn1	-2.7	-4.1	1.9	i	25*	-4.6	i	i	-0.943	-2.0
CC(=O)c1cc(NC(=O)c2cccc(C(F)(F)F)c2)c(=O)oc1C	0.1	x	9.7	i	i	x	x	x	x	x
Cc1ccc(C(=O)OCc2nnc(-c3ccc(Br)cc3)o2)cc1	-3.6	2.1	-7.2	i	i	0.4	x	x	x	x
CCC1SC2=NC(C)=C(C(=O)OCCOC)C(/C=C/c3ccccc3OC)N2C1=O (configuration not stated)	0.3	-12.5	0.1	i	i	4.6	x	x	x	x
O=C(NC(NC(=S)Nc1ccc(Cl)c(Cl)c1)C(Cl)(Cl)Cl)c1ccco1 (configuration not stated)	1.0	8.5	23.9	i	100*	2.1	35.5%*	i	-0.878	-21.0
CC(=O)c1ccc(NS(=O)(=O)c2ccc(CC(C)C)cc2)cc1	0.9	0.4	4.3	i	100*	0.1	53.5%*	i	-1.07	-5.5
CCc1cc2c(=O)c(-c3nc4ccccc4[nH]3)coc2c(CN2CCCCC2)c1O	-0.8	-2.0	-4.4	i	i	-2.4	x	x	x	x
CC1C(=O)Nc2ccccc2N1C(=O)C1CC1 (configuration not stated)	-0.4	-4.7	-6.8	i	25*	-1.9	i	i	-0.914	-14.5
COc1cccc(-c2c(C#N)c(N)nc3c2c(C)nn3-c2ccccc2)c1O	2.8	2.7	-12.3	i	100*	-1.9	45.0%*	i	-0.904	-10.0
Cc1ccc(OC(=O)c2oc3ccc(F)cc3c2C)c(C)c1	6.0	1.8	-4.3	i	i	2.2	x	x	x	x
Nc1cc(S(=O)(=O)Nc2ccc(Cl)cc2)ccc1N1CCOCC1	8.8	-4.8	-4.0	i	25*	1.1	i	i	-1.14	-21.5
CC(=O)c1sc(NC(=O)C2(F)C(F)(F)C(F)(F)C(F)(F)C(F)(F)C2(F)F)nc1C	49.3	-1.6	66.2*	i	100*	-12.4	43.0%*	i	-0.819	-16.5
COc1cc2ccccc2nn1	-0.6	-4.7	-1.2	i	i	6.1	x	x	x	x
N#CCN1CCN(CC(=O)Nc2cccc3ccccc23)CC1	-0.4	-1.1	-25.0	i	i	-4.5	x	x	x	x
C=C(C)COc1ccc2c3c(c(=O)oc2c1OCC(=C)C)CCC3	3.1	-0.3	-28.4	i	100*	-0.3	17.0%*	i	-1.04	-2.5
CC(C)OCCCNC(=S)NNC(=O)c1ccc(Cl)c(Cl)c1	-2.3	-0.8	4.8	i	i	-1.9	x	x	x	x
COc1cccc(CNC(=O)C2CCCN(S(=O)(=O)c3c(C)n[nH]c3C)C2)c1 (configuration not stated)	0.8	-6.2	-3.1	i	i	4.8	x	x	x	x
O=C1CCC(=O)N1CCSC(=S)N1CCSCC1	4.4	0.8	-0.9	i	i	-6.8	x	x	x	x
Cc1cccc(CN2C(=O)N/C(=C/c3ccc(C)s3)C2=O)c1	7.6	-12.1	-9.3	i	i	16.8	i	i	-0.839	7.5
CCc1cc(=O)oc2cc(C)cc(OCC(=O)NCc3ccncc3)c12	-1.7	-12.2	-1.9	i	i	0.4	x	x	x	x
COc1cccc(CN(C)C(=O)CNC(=O)c2sc3ccccc3c2Cl)c1OC	1.2	-3.6	-1.4	i	25*	-1.2	i	i	-1.03	-2.5
CCn1c(SCC(=O)c2ccc3c(c2)OCCO3)nnc1C(C)C	5.7	-8.7	-33.7	i	i	3.6	i	i	-1.01	-8.5
SMILES	CRFR2-BP ag	Cardiac RTF inh	CRFBP-R2 block	TMEM16A act	TMEM16A inh	RTF Ca sens act	TMEM16A reconf	TMEM16A Ca cntr	YFP-HEK293 quench	ClC-1 rat inh
CC(=O)c1ccc(S(=O)(=O)N2CCNC(=O)C2)cc1	-0.2	-12.6	4.2	i	x	-4.8	x	x	x	x
O=C(NC1=C(Nc2ccc(Cl)cc2)C(=O)c2ccccc2C1=O)c1ccccc1	-4.5	10.2	-27.0	i	i	4.2	x	x	x	x
CC(C)(C)C1CCc2onc(C(=O)Nc3ccc(F)cc3F)c2C1 (configuration not stated)	4.6	2.0	-94.8	i	100*	-5.3	i	i	-1.03	-3.5
CCS(=O)(=O)c1ncc(Cl)c(C(=O)Nc2ccc(C)cc2)n1	-0.8	-1.4	21.8	i	i	-3.4	x	x	x	x
O=C(NCc1ccccc1)c1cc2nc(C3CC3)cc(C(F)(F)F)n2n1	-2.8	-0.8	11.7	i	100*	2.1	i	i	-1.17	-14.0
COc1ccc(C(=O)N2CCCC(c3nc(-c4cccs4)no3)C2)cc1 (configuration not stated)	-0.9	-9.0	2.3	i	25*	2.2	i	i	-1.1	-8.0
Cc1cccc(N2CCN(C(=O)c3ccc4c(c3)OCCO4)CC2)c1C	-4.3	-5.4	-2.0	i	i	3.4	x	x	x	x
CC(=O)NCCC(=O)N(C)CC1CCN(CCc2cccc(C(F)(F)F)c2)CC1	1.8	-2.5	1.4	i	i	9.3	x	x	x	x
COC(=O)C(CCC(C(=O)OC)N1C(=O)c2ccccc2C1=O)N1C(=O)c2ccccc2C1=O (configuration not stated)	0.1	-15.9	0.2	i	x	3.1	x	x	x	x
OCC[C@@H]1C[C@H](O)[C@@H](O)[C@]2(CCc3ccccc3O2)O1	-1.4	0.7	-3.7	i	25*	-5.2	i	i	-1.15	-3.0
O=C(NCc1ccc(Cl)cc1)c1ccccc1Oc1ccccc1	-1.1	-9.2	19.1	i	100*	8.5	i	i	-0.968	-2.0
Oc1ccccc1Cc1c(O)ccc2ccccc12	-1.1	-3.4	-11.1	i	25*	1.8	38.5%*	i	-1.13	-8.5
